IL1B secr inh – inflammasome signaling inhibition, IL-1 beta readout; AID 743279; THP-1 LPS/ATP IL-1B secretion, AlphaLISA, 16 h; active compounds read low; activity change, % at 57.5 µM; 360,000 compounds, 4.7% hits; in the data active = activity change below about -50%; inconclusive = mostly about -30% to -49%
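Secreted IL-1B measured by AlphaLISA bead assay after 16 h compound exposure of THP-1 cells; compounds (final up to 57.5 uM) added 1 h before LPS (250 ng/mL) and ATP (1.25 mM) stimulation; lower signal means less secretion.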
HT1080-NT tox – kills 2HG-producing HT-1080-NT fibrosarcoma cells; HT-1080-NT fibrosarcoma viability, CellTiter-Glo ATP luminescence, 48 h; Potency, µM (titrated, usually from 46.1 µM), without a hit: at the highest dose activity, negative = less viability, most hits filed as cytotoxic; 360,000 compounds, 1.6% hits;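 note: NT is the 2HG producing partner of a matched IDH1 knockdown line; potency is the fitted concentration of half-maximal effect; 0% = DMSO-treated cells and -100% = media-only wells without cells; nearly all actives have a fitted effect of over 55% in size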
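Read-out is CellTiter-Glo luminescence after 10 minutes at room temperature, following 48 hours' compound treatment of HT-1080-NT cells (750 cells/well, RPMI, 5% FBS, 37 degrees C).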
HT1080 IDH1KD tx – toxicity to HT-1080 IDH1 knockdown cells (counter line) | HT-1080 IDH1 knockdown viability, ATP luminescence, 48 h | Potency, µM (series often up to 46.1 µM), inactives show at the highest dose activity, negative = toxicity, actives largely listed as cytotoxic | 360,000 compounds, 2% hits;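 note: potency is the fitted concentration of half-maximal effect; 0% = DMSO wells and -100% = cell-free medium wells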
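HT-1080-IDH1KD cells (IDH1 knocked down), 750/well in RPMI with 5% FBS, treated with compound 48 h at 37 degrees C. Viability by CellTiter-Glo luminescence, normalised to DMSO and no-cell wells; concentration-response curves classed.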
DT40 TDP1 no CPT – qHTS for Inhibitors of human tyrosyl-DNA phosphodiesterase 1 (TDP1): qHTS in cells in absence of CPT; DT40 Tdp1-/- hTDP1 cells, no CPT, ATP luminescence, 48 h; Potency, µM (doses to about 46.2 µM), for the others: top-dose activity change, negative = growth inhibition, most hits filed as inhibitors; 420,000 compounds, 15% hits; AID 686978, 2013; note: potency is the fitted concentration of half-maximal effect; nearly all actives have a fitted effect of over 55% in size
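Seeded 400 DT40-hTDP1 cells/well (vehicle DMSO, no 20 nM CPT); pinned compounds; ≥48 hr at 37 °C; CellTiter-Glo luminescence as viability measure.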
TDP1 cell CPT – DT40-hTDP1 cell growth loss with CPT | chicken DT40 Tdp1-/-;hTDP1 cells + 20 nM CPT, ATP luminescence, 48 h | Potency, µM (doses to about 46.2 µM), for inactives: at the top dose activity change, negative = growth inhibition, actives largely listed as inhibitors | 420,000 compounds, 12% hits; note: potency is the fitted concentration of half-maximal effect; nearly all actives have a fitted effect of over 55% in size
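Chicken DT40 Tdp1-/- cells complemented with human TDP1, 400 cells/well, exposed to compounds plus 20 nM camptothecin for at least 48 h at 37 C; viability read as ATP content by CellTiter-Glo luminescence.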
Active calls of the source: *; ? = inconclusive; . = no result shown. Sampled rows, rich in hits. Any-hit rate of the full collection: about 19%. Unless noted, calls come from the whole dose curve; as a rule, active = well fitted curve in the direction sought with a large enough effect; inconclusive = small, poorly fitted or top-dose-only effect, or another doubt; inactive = no such curve, though single readings can be large; an effect the other way counts as inactive or inconclusive. Unless noted, % is set by controls: 0 for no effect and ±100 for the full control effect.

SMILES | IL1B secr inh | HT1080-NT tox | HT1080 IDH1KD tx | DT40 TDP1 no CPT | TDP1 cell CPT
COC(=O)c1cc(S(=O)(=O)n2nc(C)c(Br)c2C)c(Cl)cc1Cl | -85* | ? | ? | 15µM* | 26µM*
CC(C)(C)c1ccc(CC(=O)N2CCC2(C)C(=O)NCc2cccc3ccccc23)cc1 (configuration not stated) | ? | ? | 16µM* | 26µM* | 23µM*
Cc1ccc(C)c(NC(=O)CN(C)S(=O)(=O)c2cccc3nsnc23)c1 | . | . | . | ? | -29%
COc1cc(C2SC(C)C(=O)N2CCc2ccccc2)cc(OC)c1OC (configuration not stated) | 7 | 5% | 1% | ? | ?
COc1cc2c(cc1OC)CN(c1ncccc1[N+](=O)[O-])CC2 | ? | 0% | -1% | -24% | 1%
O=c1c2cc([N+](=O)[O-])cc([N+](=O)[O-])c2[nH]n1-c1ccccc1 | -5 | -25% | -27% | ? | ?
CCOc1ccc(C(C(=O)NC2CCCC2)N(Cc2ccccc2)C(=O)c2nsc(Cl)c2Cl)cc1 (configuration not stated) | ? | ? | -27% | 18µM* | 21µM*
O=C(NC1CCN(Cc2ccccc2)CC1)C1CCN(S(=O)(=O)c2ccc(Cl)cc2)CC1 | -24 | -6% | -20% | 16µM* | ?
O=C(NNc1nc(=O)c2cccnc2s1)c1ccccc1O | 118 | -27% | ? | 0.016µM* | 0.0052µM*
CC(C)Oc1ccc(C(=O)NC2(C(F)(F)F)NC(=O)N(CCCc3ccccc3)C2=O)cc1 (configuration not stated) | -64* | -2% | ? | ? | ?
O=C(N/N=C/c1cccc([N+](=O)[O-])c1O)C(O)(c1ccccc1)c1ccccc1 | 38 | -23% | ? | 26µM* | ?
CCOc1ccc(S(=O)(=O)NCCc2csc3nc(-c4cccc(C)c4)nn23)cc1 | . | . | . | 18µM* | ?
Cc1oc2cc3oc(=O)c(CCC(=O)NC4CC4)c(C)c3cc2c1C | -15 | 17% | 5% | 9.2µM* | 5.8µM*
Cc1cc(=S)[nH]c(=S)[nH]1 | 0 | 12% | 5% | 23% | -3%
CC(C)(C)OC(=O)N1CCN(C(=O)[C@H](Cc2ccc(O)cc2)n2cc(CCO)nn2)CC1 | 3 | 8% | 11% | -2% | -12%
COc1ccccc1C(C)NC(=O)CCC(=O)N1CCN(S(=O)(=O)c2ccc(Cl)cc2)CC1 (configuration not stated) | -7 | -9% | -10% | ? | ?
CCN1C(=O)[C@H]2[C@@H](c3ccc(-c4ccc(F)cc4)cc3)N[C@@](C)(C(=O)OC)[C@H]2C1=O | -12 | ? | 14% | 21µM* | 23µM*
Clc1ccc(SCCCCN2CCOCC2)cc1 | -1 | -4% | -2% | -29% | -28%
COc1ccc(CNC(=O)c2c(-c3c(F)cccc3Cl)noc2C)cc1 | 26 | 12% | 17% | ? | -2%
Cc1cnc(-n2ncc(C(=O)N(C)Cc3cccc4ncccc34)c2C(C)C)nc1-c1ccc(F)cc1 | . | . | . | -10% | -1%
Cc1cc(C)cc(NC(=S)N2CCC(NC(=O)c3ccco3)CC2)c1 | -15 | 21% | 16% | -27% | -14%
O=C1c2ccccc2C(=O)N1CC(O)CNc1ccc(Br)cc1 (configuration not stated) | 8 | 9% | 11% | 16% | -1%
Cc1cc(C)c(OCCCCN2CCC(C)CC2)c(Br)c1 | -78* | ? | ? | ? | ?
CCCCCc1cc(=O)oc2c(C(CCN3CCCC(C)C3)c3ccc4c(c3)OCO4)c(OC)cc(OC)c12 (configuration not stated) | -54* | -5% | -2% | ? | ?
CCOC(=O)c1oc2c(c1C)-c1nn(Cc3ccc(Cl)cc3)cc1CC2 | . | . | . | 21µM* | 16µM*
SMILES | IL1B secr inh | HT1080-NT tox | HT1080 IDH1KD tx | DT40 TDP1 no CPT | TDP1 cell CPT
CCOC(=O)c1c(C(=O)OCC)c(C)n(CCc2ccc(OC)c(OC)c2)c1C | 1 | 8% | 5% | ? | 23µM*
CCCCC(c1nc2ccccc2[nH]1)n1c(=O)c(-c2ccccc2)nc2cc(C)c(C)cc21 (configuration not stated) | -14 | 0% | -3% | -12% | ?
O=[N+]([O-])c1ccc(CSc2ncnc3ccccc23)cc1 | -73* | -2% | -26% | ? | ?
CC(=O)Nc1ccc(OCC(O)Cn2nc(C)c(Br)c2C)cc1 (configuration not stated) | 2 | 0% | -3% | -25% | -8%
CCOc1ccccc1CN1CCC(Oc2cccc(C(=O)NCCOC)c2)CC1 | 17 | -14% | -10% | -13% | -1%
O=C(c1cc(C(F)(F)F)cc(C(F)(F)F)c1)N1CCC2(CC1)CCN(c1ccncc1)CC2 | . | . | . | 18µM* | 26µM*
Cc1nn(-c2ccc([N+](=O)[O-])cc2)c2c1C(c1ccc(OC(F)F)cc1)N1C(=N2)C(=O)Nc2ccccc21 (configuration not stated) | ? | 3% | -1% | 4.6µM* | 5.2µM*
Cn1cccc1/C=N/N1CCN(Cc2ccccc2Cl)CC1 | -19 | -4% | -5% | 2.6µM* | -13%
COc1ccc(Cc2c(-c3ccc(C#N)cc3)nc3c(Cl)cc(C(F)(F)F)cn23)c(C)c1 | 0 | 0% | -14% | 18µM* | ?
CC(=O)Nc1cccc(NC(=O)C2CCCO2)c1 (configuration not stated) | 16 | 4% | 2% | 10% | -1%
COc1cc(OC)c(NC(=O)c2cnn(-c3ccccc3)c2-n2cccc2)cc1Cl | . | . | . | -22% | -3%
